Here are results for 6 compounds from ChEMBL document CHEMBL1961873, “Compounds: GSK PKIS; Assays: Nanosyn kinase panel” (2012).

Test [1] addresses Tyrosine-protein kinase Fyn (Homo sapiens) (UniProt P06241). To be noted: at 1 µM.
The target of test [2] is Tyrosine-protein kinase HCK (Homo sapiens) (UniProt P08631). To be noted: at 0.1 µM.
Test [3] has the same target. To be noted: at 1 µM.
Test [4] has as its target Insulin-like growth factor 1 receptor (Homo sapiens) (UniProt P08069). The following applies: at 0.1 µM.
The target is the same in test [5]. To be noted: at 1 µM.
The target in test [6] is Insulin receptor (Homo sapiens) (UniProt P06213). The following applies: at 0.1 µM.
The target is the same in test [7]. To be noted: at 1 µM.
Test [8] deals with Insulin receptor-related protein (Homo sapiens) (UniProt P14616). To be noted: at 0.1 µM.
Test [9] shares this target. The following applies: at 1 µM.
Test [10] addresses T1, Tyrosine-protein kinase ITK/TSK (Homo sapiens) (UniProt Q08881).
T1 sequence (whole entry): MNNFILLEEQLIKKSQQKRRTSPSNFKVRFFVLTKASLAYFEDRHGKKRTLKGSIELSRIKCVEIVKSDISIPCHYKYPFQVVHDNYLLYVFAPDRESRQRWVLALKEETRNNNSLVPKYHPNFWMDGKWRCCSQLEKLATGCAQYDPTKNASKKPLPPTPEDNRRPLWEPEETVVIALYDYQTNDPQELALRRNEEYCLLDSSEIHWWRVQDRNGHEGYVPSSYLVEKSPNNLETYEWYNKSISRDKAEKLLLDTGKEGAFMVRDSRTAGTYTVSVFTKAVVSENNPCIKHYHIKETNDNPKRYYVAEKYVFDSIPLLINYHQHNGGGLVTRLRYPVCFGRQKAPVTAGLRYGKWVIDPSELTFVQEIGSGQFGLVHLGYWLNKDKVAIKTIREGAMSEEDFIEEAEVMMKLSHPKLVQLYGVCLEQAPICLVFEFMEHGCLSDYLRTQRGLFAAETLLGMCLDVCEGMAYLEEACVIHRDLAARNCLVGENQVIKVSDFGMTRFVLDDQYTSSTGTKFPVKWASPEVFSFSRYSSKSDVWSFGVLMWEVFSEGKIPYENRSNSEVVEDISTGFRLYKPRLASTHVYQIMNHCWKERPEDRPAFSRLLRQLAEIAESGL
The following applies: at 0.1 µM.

Test [11] deals with T1, Tyrosine-protein kinase ITK/TSK (Homo sapiens). The following applies: at 1 µM.
The target in test [12] is Tyrosine-protein kinase JAK1 (Homo sapiens) (UniProt P23458). To be noted: at 0.1 µM.
Sequence of Tyrosine-protein kinase JAK1 (Homo sapiens) (P23458 whole entry): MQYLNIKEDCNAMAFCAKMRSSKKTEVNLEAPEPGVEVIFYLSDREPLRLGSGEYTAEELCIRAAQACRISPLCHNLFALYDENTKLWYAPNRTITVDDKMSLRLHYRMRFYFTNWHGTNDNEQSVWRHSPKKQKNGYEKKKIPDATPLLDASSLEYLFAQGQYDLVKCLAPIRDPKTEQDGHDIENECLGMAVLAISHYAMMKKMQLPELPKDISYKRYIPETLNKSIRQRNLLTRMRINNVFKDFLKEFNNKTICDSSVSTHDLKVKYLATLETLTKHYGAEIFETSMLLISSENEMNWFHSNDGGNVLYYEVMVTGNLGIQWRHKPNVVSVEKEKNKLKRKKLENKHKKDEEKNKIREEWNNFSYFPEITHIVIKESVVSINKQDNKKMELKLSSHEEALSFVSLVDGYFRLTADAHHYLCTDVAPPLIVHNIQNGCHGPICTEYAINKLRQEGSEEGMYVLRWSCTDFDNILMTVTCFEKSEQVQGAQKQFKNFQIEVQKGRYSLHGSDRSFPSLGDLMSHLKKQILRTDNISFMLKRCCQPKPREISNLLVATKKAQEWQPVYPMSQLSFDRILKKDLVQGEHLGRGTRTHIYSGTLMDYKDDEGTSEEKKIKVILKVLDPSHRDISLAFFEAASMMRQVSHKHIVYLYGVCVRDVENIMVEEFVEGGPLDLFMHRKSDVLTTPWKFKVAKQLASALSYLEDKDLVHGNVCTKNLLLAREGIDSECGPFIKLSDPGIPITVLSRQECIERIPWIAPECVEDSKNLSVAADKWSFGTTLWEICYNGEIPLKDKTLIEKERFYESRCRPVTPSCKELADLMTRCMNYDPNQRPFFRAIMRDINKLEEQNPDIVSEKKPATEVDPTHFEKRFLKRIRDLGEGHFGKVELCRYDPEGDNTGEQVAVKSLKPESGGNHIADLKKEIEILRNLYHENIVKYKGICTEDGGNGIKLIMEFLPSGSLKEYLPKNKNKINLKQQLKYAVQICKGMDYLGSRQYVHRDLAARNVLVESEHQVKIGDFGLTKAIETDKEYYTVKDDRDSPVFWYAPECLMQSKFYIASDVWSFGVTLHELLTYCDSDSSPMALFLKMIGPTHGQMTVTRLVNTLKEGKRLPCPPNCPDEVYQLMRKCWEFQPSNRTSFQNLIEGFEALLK
The target is the same in test [13]. The following applies: at 1 µM.
Test [14] concerns the target Tyrosine-protein kinase JAK2 (Homo sapiens) (UniProt O60674). The following applies: at 0.1 µM.
Test [15] shares this target. To be noted: at 1 µM.
Test [16] deals with T2, Tyrosine-protein kinase JAK3 (Homo sapiens) (UniProt P52333).
T2 sequence (whole entry): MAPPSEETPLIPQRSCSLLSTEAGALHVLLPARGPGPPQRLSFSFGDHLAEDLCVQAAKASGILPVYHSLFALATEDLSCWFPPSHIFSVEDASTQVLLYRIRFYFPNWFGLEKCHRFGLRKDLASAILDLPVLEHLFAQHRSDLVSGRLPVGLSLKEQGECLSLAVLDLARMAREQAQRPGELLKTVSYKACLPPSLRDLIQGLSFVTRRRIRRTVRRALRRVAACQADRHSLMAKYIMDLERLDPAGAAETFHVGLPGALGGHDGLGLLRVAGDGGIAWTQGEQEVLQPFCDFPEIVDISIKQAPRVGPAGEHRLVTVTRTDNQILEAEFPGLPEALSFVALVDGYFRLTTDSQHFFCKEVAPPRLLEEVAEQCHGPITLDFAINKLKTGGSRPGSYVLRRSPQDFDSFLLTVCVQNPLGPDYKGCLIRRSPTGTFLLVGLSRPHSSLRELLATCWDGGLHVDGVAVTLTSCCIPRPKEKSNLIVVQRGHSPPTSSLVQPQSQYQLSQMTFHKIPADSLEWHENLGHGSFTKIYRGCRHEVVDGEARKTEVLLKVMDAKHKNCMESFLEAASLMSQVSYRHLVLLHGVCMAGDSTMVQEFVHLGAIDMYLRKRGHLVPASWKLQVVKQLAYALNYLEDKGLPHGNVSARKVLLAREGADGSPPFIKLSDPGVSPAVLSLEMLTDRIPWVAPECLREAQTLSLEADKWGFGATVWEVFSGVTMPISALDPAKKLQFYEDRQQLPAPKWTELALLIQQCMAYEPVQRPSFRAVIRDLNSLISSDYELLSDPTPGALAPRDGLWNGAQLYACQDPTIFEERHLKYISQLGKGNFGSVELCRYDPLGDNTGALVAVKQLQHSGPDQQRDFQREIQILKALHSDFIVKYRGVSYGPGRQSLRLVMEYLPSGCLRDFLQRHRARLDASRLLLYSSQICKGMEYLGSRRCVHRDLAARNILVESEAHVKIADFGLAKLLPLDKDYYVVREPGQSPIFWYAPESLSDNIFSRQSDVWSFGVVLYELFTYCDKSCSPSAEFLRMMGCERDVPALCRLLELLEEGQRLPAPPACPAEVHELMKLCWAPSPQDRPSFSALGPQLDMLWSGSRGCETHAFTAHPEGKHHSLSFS
The following applies: at 0.1 µM.

For test [17], the target named is T2, Tyrosine-protein kinase JAK3 (Homo sapiens). To be noted: at 1 µM.
For test [18], the target named is Vascular endothelial growth factor receptor 2 (Homo sapiens) (UniProt P35968). To be noted: at 0.1 µM.
Sequence of Vascular endothelial growth factor receptor 2 (Homo sapiens) (P35968 whole entry): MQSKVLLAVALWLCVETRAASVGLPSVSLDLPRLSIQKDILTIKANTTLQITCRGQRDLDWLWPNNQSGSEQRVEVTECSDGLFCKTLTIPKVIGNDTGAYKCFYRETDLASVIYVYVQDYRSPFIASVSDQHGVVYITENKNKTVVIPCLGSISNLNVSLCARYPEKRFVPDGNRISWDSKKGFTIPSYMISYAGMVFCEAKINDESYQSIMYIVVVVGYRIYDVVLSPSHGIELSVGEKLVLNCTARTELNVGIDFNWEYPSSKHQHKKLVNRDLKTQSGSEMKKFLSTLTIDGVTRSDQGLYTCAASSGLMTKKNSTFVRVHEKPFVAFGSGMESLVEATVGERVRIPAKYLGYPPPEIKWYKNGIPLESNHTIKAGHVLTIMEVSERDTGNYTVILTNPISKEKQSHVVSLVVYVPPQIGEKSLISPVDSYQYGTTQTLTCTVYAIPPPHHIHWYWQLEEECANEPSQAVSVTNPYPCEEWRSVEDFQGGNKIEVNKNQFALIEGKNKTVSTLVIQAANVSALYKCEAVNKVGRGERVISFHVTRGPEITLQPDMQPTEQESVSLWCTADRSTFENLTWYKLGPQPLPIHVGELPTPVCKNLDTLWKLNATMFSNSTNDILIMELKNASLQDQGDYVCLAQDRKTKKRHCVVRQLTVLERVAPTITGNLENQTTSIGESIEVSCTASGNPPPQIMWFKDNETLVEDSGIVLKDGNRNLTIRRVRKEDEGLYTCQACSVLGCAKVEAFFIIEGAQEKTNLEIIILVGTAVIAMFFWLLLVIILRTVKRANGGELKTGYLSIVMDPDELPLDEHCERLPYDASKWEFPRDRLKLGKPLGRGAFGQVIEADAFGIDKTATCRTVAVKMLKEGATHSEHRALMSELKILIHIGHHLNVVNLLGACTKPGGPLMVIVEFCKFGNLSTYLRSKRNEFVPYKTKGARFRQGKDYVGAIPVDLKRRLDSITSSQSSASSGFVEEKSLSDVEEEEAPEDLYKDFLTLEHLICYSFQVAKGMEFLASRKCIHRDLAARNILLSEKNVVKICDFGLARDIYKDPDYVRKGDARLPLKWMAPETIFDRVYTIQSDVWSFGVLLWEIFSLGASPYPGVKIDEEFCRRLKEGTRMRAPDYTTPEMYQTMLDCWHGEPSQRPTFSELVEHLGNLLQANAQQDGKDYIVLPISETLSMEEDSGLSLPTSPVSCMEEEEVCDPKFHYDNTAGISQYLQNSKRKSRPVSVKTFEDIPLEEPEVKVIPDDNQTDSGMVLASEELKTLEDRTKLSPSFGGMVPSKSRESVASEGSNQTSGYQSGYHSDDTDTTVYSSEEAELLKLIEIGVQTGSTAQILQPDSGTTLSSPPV
Test [19] shares this target. To be noted: at 1 µM.
Test [20] has as its target Mast/stem cell growth factor receptor Kit (Homo sapiens) (UniProt P10721). The following applies: at 0.1 µM.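 Further: values are mean inhibition of KIT, from the GSK PKIS dataset.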

Sequence of Tyrosine-protein kinase HCK (Homo sapiens) (P08631 2-526 limits assumed): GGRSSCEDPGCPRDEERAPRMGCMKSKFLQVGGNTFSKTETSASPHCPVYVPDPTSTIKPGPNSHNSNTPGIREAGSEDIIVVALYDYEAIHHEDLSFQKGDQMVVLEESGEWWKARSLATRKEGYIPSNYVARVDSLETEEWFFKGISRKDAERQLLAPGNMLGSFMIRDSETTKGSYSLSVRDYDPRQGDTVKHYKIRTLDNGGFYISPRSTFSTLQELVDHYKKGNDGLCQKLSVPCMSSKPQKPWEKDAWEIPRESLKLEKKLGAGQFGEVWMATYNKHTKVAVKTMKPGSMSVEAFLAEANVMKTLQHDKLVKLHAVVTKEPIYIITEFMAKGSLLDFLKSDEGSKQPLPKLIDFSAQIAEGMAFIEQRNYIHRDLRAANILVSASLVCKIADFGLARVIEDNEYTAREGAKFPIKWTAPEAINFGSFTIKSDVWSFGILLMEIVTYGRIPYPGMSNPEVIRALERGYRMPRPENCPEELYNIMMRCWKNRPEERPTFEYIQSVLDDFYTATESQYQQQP
Sequence of Tyrosine-protein kinase JAK2 (Homo sapiens) (O60674 whole entry): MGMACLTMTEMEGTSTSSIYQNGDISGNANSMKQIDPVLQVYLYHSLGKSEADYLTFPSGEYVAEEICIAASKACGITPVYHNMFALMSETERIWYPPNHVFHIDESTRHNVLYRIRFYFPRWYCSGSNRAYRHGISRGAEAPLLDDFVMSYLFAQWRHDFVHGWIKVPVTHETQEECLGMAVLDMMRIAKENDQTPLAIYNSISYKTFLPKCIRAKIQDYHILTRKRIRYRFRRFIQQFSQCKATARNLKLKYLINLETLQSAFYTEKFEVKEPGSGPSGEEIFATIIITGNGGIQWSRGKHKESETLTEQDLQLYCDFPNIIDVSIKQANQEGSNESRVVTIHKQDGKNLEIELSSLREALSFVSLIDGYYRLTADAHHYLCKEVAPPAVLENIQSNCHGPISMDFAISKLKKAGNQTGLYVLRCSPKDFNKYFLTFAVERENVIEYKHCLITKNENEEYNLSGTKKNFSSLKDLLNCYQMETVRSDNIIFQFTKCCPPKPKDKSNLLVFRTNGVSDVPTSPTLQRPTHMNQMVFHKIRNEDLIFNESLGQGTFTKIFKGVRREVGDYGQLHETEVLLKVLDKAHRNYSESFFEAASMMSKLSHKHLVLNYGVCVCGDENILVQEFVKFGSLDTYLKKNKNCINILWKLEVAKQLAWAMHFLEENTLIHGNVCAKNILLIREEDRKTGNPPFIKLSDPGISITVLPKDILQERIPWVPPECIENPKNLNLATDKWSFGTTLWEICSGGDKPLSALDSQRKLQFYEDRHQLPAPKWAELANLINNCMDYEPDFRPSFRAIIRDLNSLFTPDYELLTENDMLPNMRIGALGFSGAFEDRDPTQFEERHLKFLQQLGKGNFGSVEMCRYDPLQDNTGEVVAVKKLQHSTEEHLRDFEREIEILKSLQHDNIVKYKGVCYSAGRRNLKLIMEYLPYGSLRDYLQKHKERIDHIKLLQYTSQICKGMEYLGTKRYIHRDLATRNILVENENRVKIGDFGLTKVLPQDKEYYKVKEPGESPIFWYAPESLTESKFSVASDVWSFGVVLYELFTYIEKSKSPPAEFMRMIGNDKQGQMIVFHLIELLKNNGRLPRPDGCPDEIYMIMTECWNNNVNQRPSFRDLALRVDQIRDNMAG
Sequence of Tyrosine-protein kinase Fyn (Homo sapiens) (P06241 2-537 limits assumed): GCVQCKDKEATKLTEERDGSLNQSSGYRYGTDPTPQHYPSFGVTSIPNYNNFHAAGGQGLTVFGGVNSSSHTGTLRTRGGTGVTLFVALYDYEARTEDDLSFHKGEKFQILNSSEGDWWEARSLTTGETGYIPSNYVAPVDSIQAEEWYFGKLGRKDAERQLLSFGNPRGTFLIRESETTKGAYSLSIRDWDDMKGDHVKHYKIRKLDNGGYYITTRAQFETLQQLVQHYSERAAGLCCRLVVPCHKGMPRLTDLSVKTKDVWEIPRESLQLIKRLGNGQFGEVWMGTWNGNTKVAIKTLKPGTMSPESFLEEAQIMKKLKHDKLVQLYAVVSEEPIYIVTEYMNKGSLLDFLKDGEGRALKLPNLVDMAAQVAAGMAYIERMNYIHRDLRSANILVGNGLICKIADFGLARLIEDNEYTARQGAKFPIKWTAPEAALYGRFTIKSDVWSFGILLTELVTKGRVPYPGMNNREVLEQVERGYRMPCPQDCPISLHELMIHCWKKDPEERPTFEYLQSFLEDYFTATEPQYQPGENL

A word on the inhibition: it is the relative decrease from the control value, in per cent. Turning to `Fc1cccc(COc2ccc(Nc3ncnc4cc(-c5ccc[nH]5)sc34)cc2Cl)c1`, the inhibition in test [1] is 4.86%; in [2], 3.68%; in test [3], 9.04%; in [4], -6.59%; in [5] it was -4.84%; in test [6], 5.37%. The inhibition in test [7] was 6%; in test [8] it was -0.19%; in [9] it was 0.95%; in test [10], -2.3%; in [11], -1.9%; in test [12] it was 2.84%. Further, the inhibition in test [13] is 13.6%; in test [14] it was 1.26%; in [15], 3.62%; in test [16], -3.97%; in [17], -1.5%; in [18], 6.01%. Further, the results for the inhibition in test [19] and in test [20] were 11.8% and 2.16%, respectively.

For the compound `CCn1c(-c2nonc2N)nc2cncc(C(=O)N3CCNCC3)c21`, the inhibition in test [1] was 2.87%; in test [2], 6.76%; in test [3] it was 9.25%; in test [4] it was 8.86%; in test [5] it was 9.25%; in [6] it was 10.5%. Moreover, the inhibition came to 9.41% in [7]; 4.06% in [8]; 6.22% in test [9]; 2.63% in test [10]; 2.09% in test [11]; 4.28% in test [12]. For the same compound, the inhibition in [13] was 4.72%; in [14], 4.03%; in test [15], 2.86%; in test [16] it was -0.41%; in test [17], -0.7%; in [18], 3.99%. Also, the inhibition in [19] amounted to 9.13%; in [20], 7.95%.

On to `O=C1Nc2ccc(C(=O)c3ccco3)cc2C1=Cc1cc(Cl)c(O)c(Cl)c1`, for which the inhibition in [1] is 20.7%; in [2] it was 5.82%; in test [3] it was 17.4%; in [4], 4.15%; in test [5], 4.7%; in [6], 5.71%. Also, the inhibition in [7] came out at 3.98%; in test [8], 1.08%; in [9], 2.14%; in [10], 1.31%; in test [11], 3.21%; in test [12], 5.2%. The inhibition in [13] came to 7.05%; in [14], 2.07%; in test [15], 6%; in [16] it was 12.7%; in test [17] it was 66.9%; in test [18], 6.41%. Besides, the inhibition in test [19] stood at 18.7%; in test [20], 16.6%.

For the compound `Cn1cc(C=C2C(=O)Nc3cccnc32)c2ccccc21`, the inhibition turned out to be 15.4% in test [1]; 6.56% in test [2]; 42.1% in [3]; 1.72% in test [4]; 8.98% in test [5]; 3.49% in test [6]. For the same compound, the inhibition amounted to 20.1% in [7]; 0.41% in [8]; 1.8% in [9]; 2.56% in [10]; 15.7% in [11]; 1.61% in test [12]. Further, the inhibition was -6.11% in test [13]; 0.37% in test [14]; 2.77% in test [15]; -0.5% in test [16]; 4.53% in test [17]; 14.7% in test [18]. Also, the inhibition in [19] worked out at 54.8%; in [20] it was 11.3%.

Turning to `CC(C)=Cc1cccc2c1/C(=N/Nc1ccc(S(N)(=O)=O)cc1)C(=O)N2`, the inhibition in test [1] is 27.3%; in [2] it was 2.33%; in test [3] it was 21.4%; in test [4] it was 2.45%; in [5], 8.58%; in test [6], 1.28%. The inhibition in test [7] amounted to 13.6%; in [8] it was 1.95%; in test [9], 2.95%; in test [10], 0.64%; in test [11], 4.66%; in test [12], 2.53%. Also, the inhibition came out at 17.6% in test [13]; 2.18% in test [14]; 34.2% in test [15]; 5.65% in test [16]; 54.4% in test [17]; 8.9% in [18]. The inhibition in test [19] turned out to be 48.5%; in test [20] it was 14.1%.

On to `CCCN1CCC=C(c2ccc(Nc3nc(Nc4ccccc4C(N)=O)c4cc[nH]c4n3)c(C)c2)C1`, for which the inhibition was 7.24% in test [1]; 7.82% in test [2]; 16.3% in [3]; 97.6% in test [4]; 99.2% in [5]; 84% in test [6]. Moreover, the inhibition amounted to 90.1% in test [7]; 23.2% in [8]; 70.8% in [9]; 1.99% in test [10]; 7.61% in test [11]; 2.14% in [12]. The inhibition in test [13] was 3.46%; in test [14] it was 2.19%; in [15], 2.74%; in test [16] it was -1.04%; in [17], 0.49%; in test [18], 0.98%. For the same compound, the figures for the inhibition in test [19] and in [20] were 17.7% and 4.24%, respectively.
